Measurements taken from PubChem BioAssay (NCATS).
Results filed as inconclusive are left out. Activity calls are given as the source filed them. Unless noted, calls follow the shape of the dose curve; as a rule, active = well fitted curve in the direction sought with a large enough effect; inconclusive = small, poorly fitted or top-dose-only effect, or another doubt; inactive = no such curve, though single readings can be large; an effect the other way counts as inactive or inconclusive.

What was measured:
[1] = qHTS Assay for Lipid Storage Modulators (AID 1519; calls by dose curve); details: Drosophila S3 cells, BODIPY lipid droplet/cell ratio, laser cytometry, cells loaded with oleic acid
Summary of the method: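 Cells seeded at 5,000 per well were treated with compounds over a concentration series and loaded with oleic acid (400 uM, as added). Lipid droplet fluorescence (488 nm excitation, 500-530 nm channel) was read by laser-scanning cytometry and normalized to 20 uM Triacsin C.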

[2] = target: Lysosomal acid glucosylceramidase (Homo sapiens) (UniProt P04062); assay: Glucocerebrosidase-p2 (AID 348; in the data active = potency below about 10 µM; also: potency is read from the fitted curve at half-maximal effect); details: purified GBA, blue fluorogenic substrate, 40 min
Chain of Lysosomal acid glucosylceramidase (Homo sapiens) (P04062 whole entry, looked up): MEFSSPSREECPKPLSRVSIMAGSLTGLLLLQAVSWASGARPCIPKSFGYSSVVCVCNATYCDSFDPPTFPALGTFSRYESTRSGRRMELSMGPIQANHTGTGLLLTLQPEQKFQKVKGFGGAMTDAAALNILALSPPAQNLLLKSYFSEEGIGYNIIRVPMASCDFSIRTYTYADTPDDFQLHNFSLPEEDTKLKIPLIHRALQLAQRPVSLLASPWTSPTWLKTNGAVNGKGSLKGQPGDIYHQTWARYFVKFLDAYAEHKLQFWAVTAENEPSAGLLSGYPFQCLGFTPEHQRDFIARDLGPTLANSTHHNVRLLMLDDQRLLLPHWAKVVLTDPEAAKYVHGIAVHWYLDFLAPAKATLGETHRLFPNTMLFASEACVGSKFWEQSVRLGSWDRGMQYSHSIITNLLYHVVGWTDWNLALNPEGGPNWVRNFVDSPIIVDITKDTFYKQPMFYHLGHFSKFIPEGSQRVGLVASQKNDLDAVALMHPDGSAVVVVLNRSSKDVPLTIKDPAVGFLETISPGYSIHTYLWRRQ
Summary of the method: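 Compounds titrated from 0.6 nM upwards against 0.2 nM enzyme in pH 5.9 citric acid/KH2PO4, taurocholate, tween-20; blue fluorogenic substrate 80 uM, 40 min room temperature, stopped and read Ex 365/Em 440 for AC50.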

[3] = AP1 Signaling Pathway (AID 357; active = well fitted curve in either direction with a large enough effect, not every such curve was filed as active; also: % is scaled to controls: 0 for no effect and ±100 for the full control effect); details: ME-180 AP-1-bla reporter, EGF-induced, beta-lactamase ratio, 5 h; at 7.69 µM (top of the series) unless noted
Summary of the method: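 ME-180 cells with beta-lactamase reporter under AP-1 response element, stimulated with EC50 EGF; compounds tested in titration series, 5 h at 37 °C. CCF4 substrate added 2.5 h at room temperature; 460/530 nm emission ratio gave %activity and AC50.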

[4] = target: Cytochrome P450 1A2 (Homo sapiens) (UniProt P05177); assay: p450-cyp1a2 (AID 410; calls by dose curve; also: potency is read from the fitted curve at half-maximal effect)
Chain of Cytochrome P450 1A2 (Homo sapiens) (P05177 whole entry, looked up): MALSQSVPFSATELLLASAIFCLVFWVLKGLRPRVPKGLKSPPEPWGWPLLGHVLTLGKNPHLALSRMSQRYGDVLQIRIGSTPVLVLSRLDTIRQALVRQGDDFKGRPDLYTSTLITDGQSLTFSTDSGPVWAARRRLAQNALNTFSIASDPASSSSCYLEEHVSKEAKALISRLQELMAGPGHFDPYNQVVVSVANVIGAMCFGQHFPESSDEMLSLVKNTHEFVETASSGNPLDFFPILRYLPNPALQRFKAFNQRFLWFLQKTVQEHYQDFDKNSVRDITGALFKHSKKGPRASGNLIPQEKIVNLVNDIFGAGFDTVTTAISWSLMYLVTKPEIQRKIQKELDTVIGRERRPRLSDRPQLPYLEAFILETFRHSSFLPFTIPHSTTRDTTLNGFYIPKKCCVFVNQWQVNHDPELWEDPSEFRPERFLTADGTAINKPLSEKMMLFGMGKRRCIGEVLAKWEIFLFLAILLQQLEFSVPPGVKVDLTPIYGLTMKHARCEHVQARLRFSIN
Summary of the method: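 Inhibition was calculated relative to 57 uM furafylline (full inhibition). The reaction used human CYP1A2 at 20nM with Luciferin-ME at its Km, 100uM, driven by an NADPH-regenerating system for 60 min at room temperature.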

[5] = NFAT Signaling Pathway (AID 444; active = well fitted curve in either direction with a large enough effect, not every such curve was filed as active;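 also: carbachol stimulus at about its EC50 of 1 µM final; % is scaled to controls: 0 for no effect and ±100 for the full control effect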); details: Jurkat NFAT-bla M1, carbachol, beta-lactamase ratio, 5 h; at 7.69 µM (top of the series) unless noted
Summary of the method: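 Jurkat cells carrying an NFAT-driven β-lactamase reporter and co-transfected muscarinic M1 receptor were treated with compound plus carbachol (1 uM final, an EC50 level) for 5 h at 37 °C. CCF4 loading followed for 1 h at RT; 460/530 nm ratio gave %activity.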

[6] = Stat Signaling Pathway (AID 446; active = well fitted curve in either direction with a large enough effect, not every such curve was filed as active;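 also: ME-180 cervical cancer cells given 40 pM IL-6 alongside compound; SIE-controlled beta-lactamase reporter measured as 460/530 nm FRET emission ratio; % is scaled to controls: 0 for no effect and ±100 for the full control effect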); details: ME-180 (cervical carcinoma) SIE beta-lactamase reporter, IL-6 stimulated, 5 h; at 7.69 µM (top of the series) unless noted
Summary of the method: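 IL-6/STAT signaling read in ME-180 cells via an SIE beta-lactamase reporter. Stimulus was 40 pM IL-6 (its AC50) for 5 hrs, so both activation and inhibition register.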

[7] = target: Glucocorticoid receptor (Homo sapiens) (UniProt P04150); assay: GR-GFP Redistribution (AID 450;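 active = compounds whose dose series gives a full or clear partial fitted curve of increased nuclear translocation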; also: potency is read from the fitted curve at half-maximal effect); details: U2OS GR-GFP nuclear translocation, laser cytometry, 2 h
Chain of Glucocorticoid receptor (Homo sapiens) (P04150 whole entry, looked up, the tested form may be a part): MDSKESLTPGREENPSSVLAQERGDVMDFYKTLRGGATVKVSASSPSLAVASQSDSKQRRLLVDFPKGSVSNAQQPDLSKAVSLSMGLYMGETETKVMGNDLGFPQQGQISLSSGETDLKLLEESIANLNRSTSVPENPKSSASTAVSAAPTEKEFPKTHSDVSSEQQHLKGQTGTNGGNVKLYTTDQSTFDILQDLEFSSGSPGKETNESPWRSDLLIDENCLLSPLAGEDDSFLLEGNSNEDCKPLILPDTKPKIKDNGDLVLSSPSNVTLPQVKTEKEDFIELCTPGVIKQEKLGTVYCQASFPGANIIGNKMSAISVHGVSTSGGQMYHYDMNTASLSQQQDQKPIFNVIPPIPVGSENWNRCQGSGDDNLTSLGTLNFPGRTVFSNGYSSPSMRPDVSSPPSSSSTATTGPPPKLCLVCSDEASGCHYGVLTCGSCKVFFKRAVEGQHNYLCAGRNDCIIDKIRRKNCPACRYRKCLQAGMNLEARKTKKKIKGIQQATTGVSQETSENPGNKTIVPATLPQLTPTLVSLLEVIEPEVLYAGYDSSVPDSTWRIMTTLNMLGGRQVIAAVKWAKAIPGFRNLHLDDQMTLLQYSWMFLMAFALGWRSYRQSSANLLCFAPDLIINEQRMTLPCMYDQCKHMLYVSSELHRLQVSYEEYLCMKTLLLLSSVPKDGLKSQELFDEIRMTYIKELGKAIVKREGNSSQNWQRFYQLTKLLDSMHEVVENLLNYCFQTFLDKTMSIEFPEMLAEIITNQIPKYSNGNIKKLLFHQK

[8] = target: Glucocorticoid receptor (Homo sapiens) (UniProt P04150); assay: GR-EFC Redistribution (AID 451; calls by dose curve; also: potency is read from the fitted curve at half-maximal effect); details: CHO-K1 GR-EFC translocation, beta-gal luminescence, 2 h
Summary of the method: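 CHO-K1 cells stably expressing nuclear-localized β-gal enzyme acceptor and GR fused C-terminally to the enzyme donor fragment; ligand-driven nuclear translocation restores β-gal by complementation. Compounds titrated up to 46 uM final, 2 h at 37 °C; luminescence read.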

[9] = target: Mitogen-activated protein kinase 10 (Mus musculus) (UniProt Q61831); assay: JNK3 AlphaScreen Assay (AID 530; active = well fitted curve in either direction with a large enough effect, not every such curve was filed as active;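 also: kinase came from lysate of stimulated human HepG2 cells; signal reports phosphorylation of biotinylated GST-cJun 1-79 at Ser73 with 10 µM ATP; % is scaled to controls: 0 for no effect and ±100 for the full control effect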)
Summary of the method: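 JNK3 came from HepG2 lysates pre-activated with IL-1beta and TNF-alpha and phosphorylated biotinylated GST-cJun (1-79) at 10 uM ATP, pH 7.6, room temperature. Compounds were titrated. AlphaScreen signal used anti-phospho-cJun (Ser73) antibody.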

[10] = target: 3',5'-cyclic-AMP phosphodiesterase 4B (Homo sapiens) (UniProt Q07343); assay: qHTS Assay for Inhibitors of PDE-IV (AID 607; active = well fitted activation curve with a large enough effect in the main read-out, with a control signal flat, not every such curve was filed as active; also: % of control where 0% means no effect)
Chain of 3',5'-cyclic-AMP phosphodiesterase 4B (Homo sapiens) (Q07343 whole entry, looked up): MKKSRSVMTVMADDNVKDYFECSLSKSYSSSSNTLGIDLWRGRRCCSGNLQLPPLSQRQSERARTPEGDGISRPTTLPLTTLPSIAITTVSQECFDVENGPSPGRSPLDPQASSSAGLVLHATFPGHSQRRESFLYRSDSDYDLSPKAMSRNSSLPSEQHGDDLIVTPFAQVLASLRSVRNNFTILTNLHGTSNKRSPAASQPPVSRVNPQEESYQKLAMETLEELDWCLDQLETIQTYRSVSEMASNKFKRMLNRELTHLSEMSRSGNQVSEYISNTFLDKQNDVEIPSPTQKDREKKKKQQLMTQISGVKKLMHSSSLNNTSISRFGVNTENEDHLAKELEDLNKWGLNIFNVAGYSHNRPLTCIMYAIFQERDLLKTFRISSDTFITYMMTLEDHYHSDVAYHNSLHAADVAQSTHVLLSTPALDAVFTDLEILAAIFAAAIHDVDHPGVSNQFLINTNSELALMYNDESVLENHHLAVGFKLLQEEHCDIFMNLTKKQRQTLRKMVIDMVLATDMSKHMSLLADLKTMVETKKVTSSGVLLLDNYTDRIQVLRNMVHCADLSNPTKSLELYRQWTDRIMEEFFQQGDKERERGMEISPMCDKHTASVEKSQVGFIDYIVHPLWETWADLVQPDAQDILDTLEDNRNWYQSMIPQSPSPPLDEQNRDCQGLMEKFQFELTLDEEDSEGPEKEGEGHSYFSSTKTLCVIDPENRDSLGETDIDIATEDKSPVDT
Summary of the method: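 Live HEK293 cells with a modified cyclic nucleotide-gated (CNG) channel report intracellular cAMP via membrane-potential dye fluorescence (ex 535/em 590 nm). Endogenous PDE-IV was targeted. Compounds were tested at up to 22.9 uM final; RO 20-1724 100 uM served as control.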

[11] = target: Cytochrome P450 3A4 (Homo sapiens) (UniProt P08684); assay: qHTS Assay for Activators of Cytochrome P450 3A4 (AID 885); also: nearly all actives have a fitted effect of over 65% in size
Chain of Cytochrome P450 3A4 (Homo sapiens) (P08684 whole entry, looked up): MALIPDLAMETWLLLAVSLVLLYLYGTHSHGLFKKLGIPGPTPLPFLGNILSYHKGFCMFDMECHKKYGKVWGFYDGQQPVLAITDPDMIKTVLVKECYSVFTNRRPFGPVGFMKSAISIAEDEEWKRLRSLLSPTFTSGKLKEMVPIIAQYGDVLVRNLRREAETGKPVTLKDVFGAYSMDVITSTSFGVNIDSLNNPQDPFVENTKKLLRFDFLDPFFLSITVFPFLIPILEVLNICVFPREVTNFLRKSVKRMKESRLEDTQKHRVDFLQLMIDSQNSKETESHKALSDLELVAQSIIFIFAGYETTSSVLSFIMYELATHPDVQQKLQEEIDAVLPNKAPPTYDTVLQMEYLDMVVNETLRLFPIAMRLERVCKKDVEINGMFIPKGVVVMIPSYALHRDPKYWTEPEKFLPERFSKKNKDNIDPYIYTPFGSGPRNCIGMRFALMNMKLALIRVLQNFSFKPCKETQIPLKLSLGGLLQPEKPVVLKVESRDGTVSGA
Summary of the method: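 Quantitative HTS format: compounds preincubated with 20nM human CYP3A4 and Luciferin-PPXE substrate at KM, reaction started by NADPH regeneration, stopped after 60 min, luciferase luminescence read 20 min later.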

[12] = target: Dual specificity protein kinase CLK4 (Homo sapiens) (UniProt Q9HAZ1); assay: qHTS Assay for Inhibitors of CDC-like Kinase 4 (Kinase-Glo Assay) (AID 1770); also: % is scaled to controls: 0 for no effect and ±100 for the full control effect; nearly all actives have a fitted effect of over 65% in size
Chain of Dual specificity protein kinase CLK4 (Homo sapiens) (Q9HAZ1 whole entry, looked up): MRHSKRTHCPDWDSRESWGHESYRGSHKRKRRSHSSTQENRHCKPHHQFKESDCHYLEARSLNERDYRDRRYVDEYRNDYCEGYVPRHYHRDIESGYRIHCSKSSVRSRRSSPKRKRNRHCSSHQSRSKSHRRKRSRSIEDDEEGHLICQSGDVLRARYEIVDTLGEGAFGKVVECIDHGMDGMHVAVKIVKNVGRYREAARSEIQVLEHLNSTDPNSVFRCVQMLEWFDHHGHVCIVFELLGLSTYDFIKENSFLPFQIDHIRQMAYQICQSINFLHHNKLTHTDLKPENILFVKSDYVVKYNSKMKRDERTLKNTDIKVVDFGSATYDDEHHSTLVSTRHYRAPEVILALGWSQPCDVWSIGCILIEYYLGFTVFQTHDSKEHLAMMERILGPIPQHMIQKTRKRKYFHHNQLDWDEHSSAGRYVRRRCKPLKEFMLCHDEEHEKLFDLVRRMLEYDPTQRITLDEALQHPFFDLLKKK
Summary of the method: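 Readout: Kinase-Glo luminescence from ATP left after a 4.5 h room-temperature reaction of 25 nM Clk4 with 100 uM RS peptide and 1 uM ATP (final). Buffer: 25 mM Tris pH 7.5, 10 mM MgCl2.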

[13] = target: Dual specificity protein kinase CLK4 (Homo sapiens) (UniProt Q9HAZ1); assay: qHTS Assay for Inhibitors of CDC-like Kinase 4 (ADP-Glo Assay) (AID 1771); also: % is scaled to controls: 0 for no effect and ±100 for the full control effect; nearly all actives have a fitted effect of over 70% in size
Summary of the method: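 Kinase reaction: Clk4 at 25 nM, RS repeat peptide substrate at 100 uM, ATP at 1 uM, 1 hr, room temperature. Product ADP detected as luciferase signal via ADP-Glo.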

[14] = target: Dual specificity protein kinase CLK4 (Homo sapiens) (UniProt Q9HAZ1); assay: qHTS Assay for Inhibitors of CDC-like Kinase 4 (ADP-FP Assay) (AID 1795);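 also: recombinant human CLK4 phosphorylating RS repeat peptide at 1 µM ATP; % is scaled to controls: 0 for no effect and ±100 for the full control effect; nearly all actives have a fitted effect of over 60% in size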
Summary of the method: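 FP readout: Orange Transcreener ADP2 tracer (4 nM) plus ADP antibody, read after 30 min at room temperature. Kinase step: 6.25 nM Clk4, 100 uM RS peptide, 1 uM ATP, pH 7.5, 1 h.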

[15] = target: Ubiquitin carboxyl-terminal hydrolase 1 (Homo sapiens) (UniProt O94782); assay: Inhibitors of USP1/UAF1: Pilot qHTS (AID 504865);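 also: rhodamine fluorescence freed from ubiquitin-rhodamine substrate followed over time; top concentration of the series differs between compounds; % is scaled to controls: 0 for no effect and ±100 for the full control effect; nearly all actives have a fitted effect of over 35% in size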
Chain of Ubiquitin carboxyl-terminal hydrolase 1 (Homo sapiens) (O94782 whole entry, looked up): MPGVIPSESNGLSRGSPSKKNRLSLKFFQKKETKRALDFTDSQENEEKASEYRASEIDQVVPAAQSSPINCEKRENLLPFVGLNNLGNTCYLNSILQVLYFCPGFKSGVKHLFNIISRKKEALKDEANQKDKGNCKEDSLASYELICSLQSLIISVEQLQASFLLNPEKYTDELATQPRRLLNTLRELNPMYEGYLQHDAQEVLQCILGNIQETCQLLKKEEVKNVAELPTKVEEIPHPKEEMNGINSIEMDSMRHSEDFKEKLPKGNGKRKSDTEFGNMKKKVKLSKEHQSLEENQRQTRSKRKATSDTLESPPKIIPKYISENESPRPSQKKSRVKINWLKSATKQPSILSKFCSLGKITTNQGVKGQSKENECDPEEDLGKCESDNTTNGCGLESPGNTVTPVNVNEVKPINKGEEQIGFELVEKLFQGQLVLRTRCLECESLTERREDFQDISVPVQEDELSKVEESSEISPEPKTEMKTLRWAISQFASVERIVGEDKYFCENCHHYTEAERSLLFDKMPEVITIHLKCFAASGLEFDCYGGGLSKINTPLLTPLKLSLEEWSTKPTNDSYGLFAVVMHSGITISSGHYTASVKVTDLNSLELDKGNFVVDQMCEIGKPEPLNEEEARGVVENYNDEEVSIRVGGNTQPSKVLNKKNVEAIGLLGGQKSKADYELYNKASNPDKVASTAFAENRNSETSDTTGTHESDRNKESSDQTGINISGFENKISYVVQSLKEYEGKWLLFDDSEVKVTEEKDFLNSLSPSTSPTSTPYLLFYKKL
Summary of the method: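 1nM USP1/UAF1 + cpd, 15 min RT; start w/ Ub-Rho 150nM final; kinetic FL 480/540 nm, 6 reads q60 s. Buffer 50mM HEPES pH 7.8, 0.5mM EDTA, 1mM TCEP, 0.01% Tween-20, 0.1 mg/ml BSA.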

[16] = Confirmation and Secondary Assay for Modulators of Hemoglobin Beta Chain Splicing at IVS2 705 locus (AID 930);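 also: HeLa cells stably expressing the EGFP-705 splicing reporter; GFP fluorescence per well restored by corrected splicing of the IVS2-705 intron in EGFP; % of control where 0% means no effect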
Summary of the method: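 Fluorescence gain (488 nm laser, 500-520 nm PMT) reflects restored correct splicing of a mutant IVS2-705 intron inside EGFP in stably transfected HeLa cells after 2-day compound treatment.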

[17] = target: Rap guanine nucleotide exchange factor 3 (Homo sapiens) (UniProt O95398); assay: Confirmatory qHTS for agonist of cAMP-regulated guanine nucleotide exchange factor 3 (EPAC1) (AID 1645881);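 also: EPAC1 catalysed release of BODIPY-GDP from Rap1B seen as fluorescence loss; 100% = effect of cAMP agonist control; nearly all actives have a fitted effect of over 75% in size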
[18] = target: Rap guanine nucleotide exchange factor 4 (Homo sapiens) (UniProt Q8WZA2); assay: Confirmatory qHTS for agonist of cAMP-regulated guanine nucleotide exchange factor 4 (EPAC2) (AID 1645884);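 also: nucleotide exchange releases bodipy-GDP from Rap1 and this lowers its fluorescence; % is scaled to controls: 0 for no effect and ±100 for the full control effect; nearly all actives have a fitted effect of over 65% in size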
[19] = target: Cytochrome P450 3A4 (Homo sapiens) (UniProt P08684); assay: qHTS Assay for Inhibitors and Substrates of Cytochrome P450 3A4 (AID 884); also: nearly all actives have a fitted effect of over 50% in size; also: potency is read from the fitted curve at half-maximal effect
Summary of the method: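 20 nM human CYP3A4 with 25 uM Luciferin-PPXE (at KM) in 200 mM KPO4, preincubated 10 min with compound; NADPH regeneration started a 60 min RT reaction. Luciferin detected by luminescence, normalized to 57 uM ketoconazole as full inhibition.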

[20] = Confirmation and Secondary Assay for Modulators of Hemoglobin Beta Chain Splicing at IVS2 654 locus (AID 910);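 also: per-well total GFP intensity by laser scanning cytometry after 2-day treatment; % of control where 0% means no effect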
Summary of the method: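 HeLa cells stably carrying EGFP interrupted by mutant beta-globin IVS2-654 intron (CMV-driven) were treated with compound for 2 days at 37C; corrected splicing was scored as total peak GFP intensity per well (488 nm excitation, 500-520 nm emission).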

[21] = measured here: cell count channel max response
[22] = measured here: lipid channel max response

## COc1ccc(/C=C/C(=O)O)cc1OC
[1]; at 57.5 µM (top of the series)
  activity change, negative = inhibition: 14.6% (inactive)
[1]; [21]
  max response: 4.45%
[1]; [22]
  max response: 26.5%

## CN1CCN(c2ncc3nc(-c4cn(C)c5ccccc45)c(=O)n(C)c3n2)CC1
[2]
  Potency: > 11.4 µM (inactive)
[3]
  activity change, negative = inhibition: -20.2% (inactive)
[4]
  Potency: 31.6 µM (active)
[5]
  activity change, negative = inhibition: 11.3% (inactive)
[6]
  activity, negative = inhibition: 12.5% (inactive)
[7]
  Potency: > 9.22 µM (inactive)
[8]
  Potency: > 46 µM (inactive)
[9]
  Potency: inactive
[10]
  Potency: inactive
[11]
  Potency: inactive
[1]; at 57.5 µM (top of the series)
  activity change, negative = inhibition: 2.17% (inactive)
[1]; [21]
  max response: 7.27%
[1]; [22]
  max response: 7.8%
[12]
  Potency: inactive
[13]
  Potency: inactive
[14]
  Potency: inactive
[15]
  Potency: inactive

## Cc1cc(/C=C\c2ccc3cc(N(C)C)ccc3[n+]2C)c(C)n1-c1ccccc1
[3]
  activity change, negative = inhibition: 12.4% [at 17.2 µM] (inactive)
[7]
  Potency: > 20.6 µM (inactive)
[8]
  Potency: > 20.6 µM (inactive)
[10]
  Potency: inactive
[1]; at 25.7 µM (top of the series)
  activity change, negative = inhibition: -5.56% (inactive)
[1]; [21]
  max response: -11.1%
[1]; [22]
  max response: -18.2%

## Nc1c2ccccc2nc2ccccc12 (tested in a mixture with another compound)
[11]
  Potency: inactive
[16]
  outcome: inactive
[1]; at 57.5 µM (top of the series)
  activity change, negative = inhibition: -15.1% (inactive)
[1]; [21]
  max response: -8%
[1]; [22]
  max response: -17.5%
[15]
  Potency: inactive
[17]
  Potency: inactive
[18]
  Potency: inactive

## COc1ccc(-c2nc3cnc(N4CCN(C)CC4)nc3n(C)c2=O)cc1
[2]
  Potency: > 11.4 µM (inactive)
[3]
  activity change, negative = inhibition: 14.5% (inactive)
[4]
  Potency: 25.1 µM (active)
[5]
  activity change, negative = inhibition: 27.7% (inactive)
[6]
  activity, negative = inhibition: 26.5% (inactive)
[7]
  Potency: > 9.22 µM (inactive)
[8]
  Potency: > 46 µM (inactive)
[9]
  Potency: inactive
[10]
  Potency: inactive
[1]; at 57.5 µM (top of the series)
  activity change, negative = inhibition: 1.83% (inactive)
[1]; [21]
  max response: 6.37%
[1]; [22]
  max response: 3.68%
[12]
  Potency: inactive
[13]
  Potency: inactive
[14]
  Potency: inactive
[15]
  Potency: inactive

## CN1CCN(c2ncc3nc(-c4cccc(C#N)c4)c(=O)n(C[C@H]4CCCO4)c3n2)CC1
[2]
  Potency: > 11.4 µM (inactive)
[3]
  activity change, negative = inhibition: 27.9% (inactive)
[4]
  Potency: 15.8 µM (active)
[5]
  activity change, negative = inhibition: -3.07% (inactive)
[6]
  activity, negative = inhibition: 11.4% (inactive)
[7]
  Potency: > 9.22 µM (inactive)
[8]
  Potency: > 46 µM (inactive)
[9]
  Potency: inactive
[10]
  Potency: inactive
[19]
  Potency: inactive
[1]; at 57.5 µM (top of the series)
  activity change, negative = inhibition: 2.76% (inactive)
[1]; [21]
  max response: 11.1%
[1]; [22]
  max response: 12.1%
[12]
  Potency: inactive
[13]
  Potency: inactive
[14]
  Potency: inactive
[15]
  Potency: inactive

## COc1ccc(-c2cc(=O)c3c(OC)c(OC)c(OC)c(OC)c3o2)cc1OC
[19]
  Potency: 25.1 µM (active)
[11]
  Potency: inactive
[20]
  Potency: inactive
[16]
  outcome: inactive
[1]; at 57.5 µM (top of the series)
  activity change, negative = inhibition: -10.1% (inactive)
[1]; [21]
  max response: -11.8%
[1]; [22]
  max response: -19.5%
[15]
  Potency: inactive

## Nc1ncnc2c1ncn2[C@@H]1O[C@H](COP(=O)(O)OP(=O)(O)OP(=O)(O)OP(=O)(O)OC[C@@H]2O[C@H](n3cnc4c(N)ncnc43)[C@@H](O)[C@@H]2O)[C@H](O)[C@H]1O
[1]; at 57.5 µM (top of the series)
  activity change, negative = inhibition: 1.69% (inactive)
[1]; [21]
  max response: 17%
[1]; [22]
  max response: 19.7%
